The values below come from PubChem BioAssay AID1209 (Sanford-Burnham Center for Chemical Genomics, 2008).

Out of some 190,000 compounds screened, about 810 (0.43%) were called active. No stated cut-off is given here; in the data, active means inhibition above about 50%; inactive means the rest. Many of the other results were omitted from the sample, so actives are more common in it than they were.

Chain of Mannose-6-phosphate isomerase (Homo sapiens) (P34949 whole entry, looked up): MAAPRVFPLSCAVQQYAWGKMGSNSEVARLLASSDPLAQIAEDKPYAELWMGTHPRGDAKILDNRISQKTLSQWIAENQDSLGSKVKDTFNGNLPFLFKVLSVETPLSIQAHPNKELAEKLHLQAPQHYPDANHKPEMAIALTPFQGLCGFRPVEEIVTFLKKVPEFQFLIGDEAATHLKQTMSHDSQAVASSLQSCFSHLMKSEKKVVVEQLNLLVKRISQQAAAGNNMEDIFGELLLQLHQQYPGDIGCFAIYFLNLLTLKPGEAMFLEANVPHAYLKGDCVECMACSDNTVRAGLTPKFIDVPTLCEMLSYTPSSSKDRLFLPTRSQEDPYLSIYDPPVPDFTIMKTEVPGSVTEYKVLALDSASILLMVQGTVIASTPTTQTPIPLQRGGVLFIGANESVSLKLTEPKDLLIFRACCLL

This assay concerns the target Mannose-6-phosphate isomerase (Homo sapiens) (UniProt P34949). Description: MPI enzyme activity inhibition – biochemical, fluorescence intensity, coupled assay, primary screen (AID 1209).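 Further: plate controls were DMSO vehicle for no effect and wells lacking substrate for full effect.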 To be noted: purified PMI enzyme, at 20 µM, hits give high values.
As to `O=C(CCn1c(=S)oc2ccccc21)Nc1cccc(F)c1`, the inhibition was -10.5% (inactive).

On to `COc1ccc(-n2c(=S)[nH]c3c(sc(=S)n3-c3ccccc3)c2=O)c(OC)c1`, for which the inhibition was 62.6% (active).

For `COC(=O)C1=C(C)NC(C)=C(C(=O)OC)C1c1ccccc1[N+](=O)[O-]`, the inhibition is 83.1% (active).

On to `C=CCSc1nnc(C)n1-c1ccc(Cl)cc1`, for which the inhibition was 21.9% (inactive).

Take `COc1ccc(C(=O)OCC(=O)NCCCc2ccccc2)cc1[N+](=O)[O-]`: the inhibition was 9.8% (inactive).

Turning to `Nc1ccc(Cc2ccc(N)c(O)c2)cc1O`, the inhibition was 5.5% (inactive).

Consider `CCOC(=O)c1nn(-c2ccc(OC)cc2)c(=O)c2c(N)scc12`, for which the inhibition is 46.8% (inactive).

For the compound `Cc1ccc(S(=O)(=O)CCNC(=O)Cc2ccc(Cl)cc2)cc1`, the inhibition was 3.4% (inactive).

As to `CCC(C)(C)NC(=O)CN(Cc1ccc2c(c1)OCO2)C(=O)CCC(=O)Nc1nccs1`, the inhibition is -5% (inactive).

With `COc1ccc(C(c2sc3nc(C)nn3c2O)N2CCCCC2)cc1` (configuration not stated), the inhibition was -1.5% (inactive).

Consider `CCc1ccc(CN(C)C(=O)c2cc(COc3c(F)cccc3F)on2)cc1`, for which the inhibition was 18.2% (inactive).

On to `CCCCOc1ccc(C(=O)N/N=C/c2ccc(OCCN3CCCCC3)c(OC)c2)cc1`, for which the inhibition was 5.7% (inactive).

On to `c1cc2nnnn2nc1N1CCCCC1`, for which the inhibition is -6.5% (inactive).

For the compound `Cn1c(C(C#N)C(=O)Cc2cccc3ccccc23)nc2ccccc21` (configuration not stated), the inhibition is -7.2% (inactive).

Turning to `Cn1ccnc1SCC(=O)c1c[nH]c2ccccc12`, the inhibition is 4.5% (inactive).

With `CCSc1nnc(NC(=O)CC)s1`, the inhibition was 0% (inactive).

With `Cc1ccc2c(C(=O)CN3CCN(c4ccccc4)CC3)c(C)[nH]c2c1`, the inhibition was -4.7% (inactive).

Turning to `NC(=O)N/N=C/c1ccccc1OCC(=O)NCc1ccccc1`, the inhibition is 1.8% (inactive).

`COc1ccc(CNC(=O)CCCNS(=O)(=O)c2cccc3nonc23)cc1`: the inhibition is 13% (inactive).

With `COc1ccc2[nH]cc(CCn3ccc(=O)c(C)c3C)c2c1`, the inhibition is 0.3% (inactive).

On to `COc1ccc(NC(=S)N/N=C2\CC(C)(C)Oc3ccc(O)cc32)cc1`, for which the inhibition is 5.4% (inactive).

Regarding `COC1=C(N)C(=O)c2nc(-c3nc(C(=O)O)c(C)c(-c4ccc(OC)c(OC)c4O)c3N)ccc2C1=O`, the inhibition is 56% (active).

Regarding `Cc1csc(=Nc2c(C)n(C)n(-c3ccccc3)c2=O)n1-c1ccccc1`, the inhibition was 1.6% (inactive).

On to `O=C(NCCc1c[nH]c2ccccc12)C(=O)NCC1OCCCN1S(=O)(=O)c1cccs1` (configuration not stated), for which the inhibition is 5.3% (inactive).

Take `CCN(CC)c1ccc2c(C)c(Cl)c(=O)oc2c1`: the inhibition was -1.5% (inactive).

Turning to `c1ccc2c3c([nH]c2c1)-c1[nH]ncc1CC3`, the inhibition was 49% (inactive).

`Cc1noc(C)c1COC(=O)CNC(=O)c1ccc(Cl)cc1`: the inhibition was -4.1% (inactive).

On to `CCOC(=O)CC(=O)Nc1ccc(Br)cc1C(=O)O`, for which the inhibition was 7.4% (inactive).

On to `CNC(=S)N1CCc2cc(OC)c(OC)cc2C1COc1ccc(F)cc1` (configuration not stated), for which the inhibition was 10.3% (inactive).

For the compound `CCOC(=O)C1(CCOC)CCN(Cc2ccccc2-c2ccco2)CC1`, the inhibition was 3.5% (inactive).

`COc1cc(/C=C2\CC/C(=C\c3cc(OC)c(O)c(OC)c3)C2=O)cc(OC)c1O`: the inhibition was 59.3% (active).

Consider `Cc1oc2c(c1C(=O)c1ccc(Cl)cc1)C(=O)C(=O)c1ccccc1-2`, for which the inhibition is 63.9% (active).

As for `CC(OC(=O)/C=C/c1cccs1)C(=O)Nc1ccc(S(N)(=O)=O)cc1` (configuration not stated), the inhibition is -5.9% (inactive).

For the compound `O=C(Cc1ccc(Cl)cc1)Nc1cccc(S(=O)(=O)Nc2ccccc2F)c1`, the inhibition was 23.4% (inactive).

Turning to `Cc1cc2cc(C=O)c(Cl)nc2cc1C`, the inhibition is 61.2% (active).

With `CC(C)OCCCNC(=S)Nc1ccc2nc3n(c(=O)c2c1)CCCCC3`, the inhibition is -2.7% (inactive).

As for `Clc1ccccc1-c1nnc2sc(C3COc4ccccc4O3)nn12` (configuration not stated), the inhibition was 50% (active).

Consider `CCOC(=O)c1sc(N(C)C(C)=O)nc1C`, for which the inhibition is -2.3% (inactive).

As to `O=C(O)[C@@H]1CSC2(CCSC2)N1` (some centres not stated), the inhibition was -0.6% (inactive).

For `COCCN(CCOC)S(=O)(=O)c1ccc(C(=O)Nc2nnc(COC)o2)cc1`, the inhibition is -8.8% (inactive).

For `CCOC(=O)c1c(NC(=O)Nc2ccc(Cl)cc2)sc(C)c1C`, the inhibition was 2.4% (inactive).

Regarding `CC(C)(C)NC(=O)COC(=O)/C=C/c1ccccc1[N+](=O)[O-]`, the inhibition was 1.1% (inactive).

In the case of `CCOC(=O)c1sc(NC(=O)CSc2nc(C)cc(C)n2)c(C#N)c1C`, the inhibition was 4.2% (inactive).

For `COc1ccc(-c2nc3ccccc3c(=O)n2NC(=S)N(C)C)cc1`, the inhibition was 57.4% (active).

In the case of `Cc1ccc(-c2nnc(SCC(=O)N/N=C/c3ccccc3C(=O)O)n2-c2ccccc2)cc1`, the inhibition was -2.4% (inactive).

On to `COC(=O)c1ccccc1NC(=O)c1sc(=S)n(C)c1N`, for which the inhibition was -14.8% (inactive).

For `Cc1nc2c(C(=O)NCCc3ccccc3Cl)c[nH]n2c(=O)c1Cl`, the inhibition was 2.9% (inactive).

`Cc1conc1NC(c1cccs1)c1ccc2cccnc2c1O` (configuration not stated): the inhibition was 13% (inactive).

Regarding `O=C(CNC(=O)c1cccs1)NCC(=O)OCc1cccc(Cl)c1`, the inhibition was 4.5% (inactive).

Regarding `O=c1c(-c2ccc(O)cc2)coc2cc(OC3OC(CO)C(O)C(O)C3O)cc(O)c12` (configuration not stated), the inhibition was -6.4% (inactive).

In the case of `CC(=O)c1ccc(NC(=S)N2CCN(CCN3C(=O)c4cccc5cccc(c45)C3=O)CC2)cc1`, the inhibition was 10.7% (inactive).

Turning to `Oc1c(CN2CCCCC2)cc(COCc2ccccc2)c2cccnc12`, the inhibition was 46.6% (inactive).

Take `COc1ccc(C(C)=O)c(OC(=O)c2ccc(OC)c(OC)c2)c1`: the inhibition was 17.5% (inactive).

Turning to `CCc1ccc(C(=O)COC(=O)CCc2nc3ccccc3c(=O)[nH]2)cc1`, the inhibition is -28.6% (inactive).

`CCOCC(=O)Nc1nc2ccc(OCC)cc2s1`: the inhibition was -3% (inactive).

Take `CCn1nc(CC(=O)Nc2nnc(CC(=O)N3CCOCC3)s2)c2ccccc2c1=O`: the inhibition was 5.5% (inactive).

`CCC1CCCCN1C(=O)COc1cccc2c1CCN(C)C2=O` (configuration not stated): the inhibition was -3.6% (inactive).

Turning to `COc1ccc(OC)c(N=c2ssnc2Cl)c1`, the inhibition was 88.1% (active).

Turning to `O=C(COc1cccnc1[N+](=O)[O-])N1CCN(C(=O)c2ccco2)CC1`, the inhibition is 57.6% (active).

In the case of `CC(C)(C)NC(=O)c1cc(-c2ccccc2)n[nH]1`, the inhibition is 70.1% (active).

Take `c1ccc(C2=Nn3c(nnc3-c3ccco3)SC2)cc1`: the inhibition was 75.6% (active).

Take `O=C(Nc1ccc(S(=O)(=O)Nc2nccs2)cc1)c1cc(-c2ccccn2)nc2ccccc12`: the inhibition is -1.4% (inactive).

Take `CC(C)N1C(=O)S/C(=C/c2ccc(Sc3nc4ccccc4[nH]3)o2)C1=O`: the inhibition is 26.5% (inactive).

For `COc1ccccc1-n1cnnc1SCC(=O)Nc1cccc(S(=O)(=O)N2CCCCC2)c1`, the inhibition is 7.9% (inactive).

Regarding `O=C1OC(Nc2ccc3ncccc3c2)c2ccccc21` (configuration not stated), the inhibition was 62.7% (active).

As for `CCN(CC)c1cc(NCCO)c([N+](=O)[O-])c2nonc12`, the inhibition was 37.9% (inactive).

As for `CCOC(=O)C1CCN(CC(O)COCc2cccs2)CC1` (configuration not stated), the inhibition was -1.6% (inactive).

In the case of `COc1cc(OC)c(Cl)cc1N`, the inhibition is 9.7% (inactive).

In the case of `CC(C)N(CC#CC(O)(c1ccccc1)c1ccccc1)CCO`, the inhibition was -9.6% (inactive).

For `COc1ccc(OCc2n[nH]c(=S)n2N)cc1`, the inhibition is 80.7% (active).

For the compound `Cc1cc(C)n2nc(CCc3nc4nc(C)cc(C)n4n3)nc2n1`, the inhibition is -4.4% (inactive).

In the case of `COC1OC(COC(=O)CNC(=O)OC(C)(C)C)C(O)C(O)C1O` (configuration not stated), the inhibition was -0.1% (inactive).

Take `c1ccc(-c2nnc(CSc3nncs3)o2)cc1`: the inhibition was 16.2% (inactive).

Consider `COc1cc2c(cc1/C=C/C(=O)O)OC(C)C2` (configuration not stated), for which the inhibition was 9.4% (inactive).

`COCc1c(C#N)c(NCCc2ccccc2)nc(C)c1[N+](=O)[O-]`: the inhibition was 11.3% (inactive).

As for `NC(=S)Nn1c(CCC(=O)O)ccc1-c1ccccc1`, the inhibition is 14.4% (inactive).

With `CCN(CC)S(=O)(=O)c1ccc(OC)c(NC(=O)Cc2cccs2)c1`, the inhibition is -11.3% (inactive).

On to `CNC(=O)c1nn(-c2ccc(Cl)cc2)ccc1=O`, for which the inhibition is 6.2% (inactive).

As for `CCc1ccc(Nc2cc(C)nc3nc(C)nn23)cc1`, the inhibition is -5.4% (inactive).

`COC(=O)c1ccc(CSc2nnc(C)s2)cc1`: the inhibition is 8.5% (inactive).

As for `Cn1cc(CNCc2cnc3ccccn23)c(-c2ccc(Oc3ccccc3)cc2)n1`, the inhibition is 4.9% (inactive).

As to `CCC(C)c1ccc(O)c(N)c1` (configuration not stated), the inhibition was 26.6% (inactive).

With `CCOC(=O)CSc1nc(C(C)(C)C)cc(C(F)(F)F)c1C#N`, the inhibition is 5.9% (inactive).

On to `COc1ccc(-c2nc(CSCC(=O)NC3CCCc4ccccc43)c(C)o2)cc1` (configuration not stated), for which the inhibition is 7% (inactive).

As for `CCOC(=O)c1c(C)oc2c1c(C=NCc1ccccn1)c(O)c1ccccc12`, the inhibition was 62.5% (active).

As for `Cc1ccc(-c2nn(CC(=O)NCc3ccccn3)c(=O)c3ccccc23)cc1S(=O)(=O)N(C)C`, the inhibition is -28.3% (inactive).

For `O=C(O)c1ccccc1Cc1nc2cc(Cl)ccc2c(=O)[nH]1`, the inhibition was -7.4% (inactive).

For the compound `COc1ccc(NS(=O)(=O)c2ccc(N3CCOCC3)c(NC(=O)c3ccc(OC)cc3)c2)cc1`, the inhibition is 9.7% (inactive).

Take `O=S(=O)(NCCNS(=O)(=O)c1cccs1)c1cccs1`: the inhibition was -15.3% (inactive).

In the case of `CCC(C)(C)NC(=O)C(c1cccn1C)N(C(=O)Cn1nnc2ccccc21)c1ccccc1OC` (configuration not stated), the inhibition is -6.8% (inactive).

On to `Nc1cc2nc[nH]c2cc1N`, for which the inhibition was 68.3% (active).

In the case of `CCOc1cc(C2CC(=O)NC(SCC)=C2C#N)ccc1O` (configuration not stated), the inhibition was 9.3% (inactive).

Regarding `CCOC(=O)C1=C(C)N[C@@]2(O)c3ccccc3C(=O)[C@@]12O`, the inhibition is 21% (inactive).

Consider `N#Cc1cccc2cnccc12`, for which the inhibition was 9% (inactive).

Take `Cc1nn(C)cc1C(=O)Nc1cc(Oc2ccc(Cl)cc2)cc([N+](=O)[O-])c1`: the inhibition is -2.9% (inactive).

Take `O=[N+]([O-])c1c(NCCCO)cc(N2CCN(Cc3ccc4c(c3)OCO4)CC2)c2nonc12`: the inhibition is 13% (inactive).

On to `COc1ccc(C(=O)C[N+]2(C)CCOCC2)cc1`, for which the inhibition is 81.3% (active).

Turning to `OCCCNC(=S)Nc1ccc2nc(-c3ccccn3)c(-c3ccccn3)nc2c1`, the inhibition is 56.9% (active).

In the case of `O=c1c(-c2ccccc2)c(O)nc2ccccn12`, the inhibition is 4.9% (inactive).

As for `CC(=O)C1=C(c2ccc(Br)cc2)C(=O)c2ccccc2C1=O`, the inhibition was 80.3% (active).

In the case of `CCOc1cc(-c2nc(-c3ccccc3)c(-c3cc([N+](=O)[O-])ccc3C)[nH]2)ccc1O`, the inhibition is 14.4% (inactive).

Consider `CCOC(=O)c1c(C2COc3ccccc3O2)csc1N` (configuration not stated), for which the inhibition is 19.8% (inactive).
